Compound activity: PubChem, National Center for Advancing Translational Sciences (NCATS)
LASV entry inh – blocks Lassa virus binding to or entry into cells. 300,000 compounds, 1.2% hits. Potency, µM (doses to about 37.9 µM), for inactives: top-dose activity change, negative = inhibition, actives largely listed as inhibitors. Lassa virus pseudotype entry inhibition, cell reporter. AID 540256; calls by dose curve; tested in HEK293 cells; also: potency is read from the fitted curve at half-maximal effect; % is scaled to controls: 0 for no effect and ±100 for the full control effect; nearly all actives have a fitted effect of over 50% in size
Marburg entry inh – inhibitors of Marburg virus binding or cell entry; Marburg virus pseudotyped entry inhibition, cell reporter; Potency, µM (series often up to 37.8 µM), for the others: at the highest dose activity change, negative = inhibition, hits mostly inhibitors; 300,000 compounds, 1.8% hits; calls by dose curve; tested in HEK293 cells; also: potency is read from the fitted curve at half-maximal effect; % is scaled to controls: 0 for no effect and ±100 for the full control effect
HCV inh – HCV inhibition. 340,000 compounds, 3.4% hits. Huh7.5.1 HCVcc-Cre infection, luciferase reporter, 44 h. Potency, µM (series often up to 41.8 µM), for the others: at the highest dose activity change, negative = inhibition, most hits filed as inhibitors. AID 651820; active = well fitted inhibition curve with a large enough effect; inconclusive = small, poorly fitted or top-dose-only effect, or another doubt; inactive = no such curve, though single readings can be large or run the other way; also: potency is read from the fitted curve at half-maximal effect; % is scaled to controls: 0 for no effect and ±100 for the full control effect
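After 44 h co-culture of compound, cells and HCVcc-Cre (~0.5 moi), substrate is added for 15 min at room temperature and luciferase measured over 15 sec. Cells were seeded at 1,000/well and pre-cultured 4 h.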
HCMV inh – inhibitors of human cytomegalovirus. HFF cells, HCMV-luciferase reporter, 72 h; hits give low values. activity change, negative = inhibition, % at 57.5 µM. 410,000 compounds, 4.5% hits; in the data active = activity change below about -60%; inconclusive = no clear call, values can overlap the other calls; inactive = above about -39%; also: % is scaled to controls: 0 for no effect and ±100 for the full control effect
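Inhibition of viral replication was scored as loss of reporter luminescence in HFFs infected with HCMV-luciferase (MOI 1 PFU/cell) for 72 h; compounds tested at 2 doses, normalized to buffer and Salinomycin controls.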
SARS PLP yeast – SARS-CoV PLP inhibition in yeast; S. cerevisiae expressing SARS-CoV PLpro, growth rescue; Potency, µM (highest dose often 32.9 µM), for the others: at the highest dose activity, positive = growth rescue, most hits filed as activators; 330,000 compounds, 0.19% hits; AID 485353; calls by dose curve; also: potency is read from the fitted curve at half-maximal effect; 0% is about no effect; nearly all actives have a fitted effect of over 55% in size
FMDV antiviral – foot and mouth disease virus antiviral activity. Potency, µM (highest dose often 57.9 µM), for inactives: top-dose activity change, negative = inhibition, hits mostly inhibitors. AID 1159524. 410,000 compounds, 1.2% hits. FMDV antiviral cell-based qHTS; calls by dose curve; tested in HEK293T cells; also: read-out not given here; potency is read from the fitted curve at half-maximal effect; % is scaled to controls: 0 for no effect and ±100 for the full control effect; nearly all actives have a fitted effect of over 45% in size
Active calls of the source: *; u = inconclusive; x = no result given; [ ] = another dose, or the depositor's remark. Only some compounds are listed: those with a hit (about 8% of all), similar ones and a draw of the others.

SMILES	LASV entry inh	Marburg entry inh	HCV inh	HCMV inh	SARS PLP yeast	FMDV antiviral
COCCN1C=C(C(=O)OC)C(c2cc(Br)c(OC)c(OC)c2)C(C(=O)OC)=C1	11.2µM*	-22.8%	-24.8%	42.3	0.1%	-24.8%
Cc1ccc(-c2noc(C3CCN(S(=O)(=O)c4ccc5c(c4)OCCO5)CC3)n2)o1	u	u	12.6µM*	-96.0*	0.6%	u
Cc1cc(C)n(CCC(=O)N/N=C/c2ccc(O)cc2O)n1	u	12.6µM*	u	-3.7	7.4%	-0.5%
Cc1ccc(OCCOCCNC(C)C)c(Br)c1	14.0%	u	u	5.9	2.3%	-19.0%
COC(=O)c1ccccc1NC(=O)c1ncoc1-c1ccco1	2.5%[46.1 µM]	x	x	-27.4	x	0.0%
O=c1sc2ccccc2n1COc1ccccc1	28.0%	0.5%	19.6%	-95.0*	6.0%	25.2%
Cc1ccc(C23CC4CC(CC(NC(=O)NN)(C4)C2)C3)cc1	x	x	10.0%	0.0	4.9%	-14.5%
C#C[C@]1(O)CC[C@H]2[C@@H]3CCc4cc(OC5CCCC5)ccc4[C@H]3CC[C@@]21C	x	x	0.631µM*	116.2	-3.0%	-8.3%
O=C(Nc1ccc(N2CCOCC2)nc1)c1ccc(C(F)(F)F)cc1	u	9.1%[46.1 µM]	7.08µM*	-68.2*	-1.0%	8.91µM*
CCc1ccccc1Nc1nc2ccccc2c2nncn12	26.8%[46.1 µM]	3.2%[46.1 µM]	x	17.1	x	-10.1%
COc1cc2nc(-c3ccccc3C)oc(=O)c2cc1OC	29.9%	u	-26.0%	-23.2	-4.0%	-1.7%
COc1ccccc1N1CCN(C(=O)c2ccc(CSc3ccccc3)cc2)CC1	u	u	-14.9%	-92.4*	8.7%	u
O=S(=O)(c1ccc(S(=O)(=O)N2CCN(C3CCCCC3)CC2)cc1)N1CCCCCC1	18.2%	-1.5%	17.6%	8.3	2.9%	-5.9%
OC(c1cccnc1)c1ccc2c(c1)CN(Cc1ccc(-c3ccccc3Cl)o1)CCO2 (stereo not given)	x	x	x	x	x	2.5%
O=S(=O)(NC1CCCC1)c1ccccc1Br	x	x	18.9%	-97.4*	2.4%	40.6%
O=C(Cn1cccc1C(=O)c1ccccc1)NCCC1=CCCCC1	-1.6%	-22.8%[14.2 µM]	-2.1%	-64.3*	-0.1%	14.6%
CCOC(=O)c1cc(-c2ccccc2)n(CCCC(=O)Nc2cc(C)ccc2OC)c1C	-13.4%[46.1 µM]	x	x	u	x	-17.7%
COc1cc(/C=C/c2ccc3cccc(O)c3n2)cc(Cl)c1OC	u	4.47µM*	u	-37.0	-0.8%	-9.9%
CN(CCC#N)c1ccc(/C=C(\C#N)c2ccccn2)cc1	2.24µM*	8.2µM*	u	-17.9	-31.1%	-73.8%
Cc1ccc(NC(=O)C2CCN(S(=O)(=O)c3ccc4c(c3)NC(=O)C(C)S4)CC2)c(C)c1 (stereo not given)	u	u	u	0.0	-1.7%	-19.4%
c1ccc(OCCOCCN2CCN(C(c3ccccc3)c3ccccc3)CC2)cc1	u	u	u	u	-14.0%	-20.3%
N#Cc1ccc(C(=O)Nc2cccc(NC(=O)c3ccco3)c2)c(F)c1	-11.9%	-9.0%	u	-73.9*	0.5%	-27.7%
CCOC(=O)CCNC(=O)C1=CN2CCN(Cc3c(C)noc3C)C(=O)N=C2O1	x	x	x	-3.6	x	x
COCCNC(=O)[C@@H]1[C@@H](CO)[C@@H]2Cn3c(cccc3=O)[C@H]1N2Cc1cccc(Cl)c1	x	x	x	-4.2	x	x
COc1cc(/C=C/c2ccc3c(Br)cc(Br)c(O)c3n2)ccc1O	x	x	8.91µM*	-99.7*	-2.0%	u
Cc1cc2oc(C(=O)Nc3ccc(S(N)(=O)=O)cc3)cc(=O)c2cc1C	6.6%[46.1 µM]	-12.6%[46.1 µM]	x	2.8	x	-12.3%
O=C(O)CCCCCCCCCCP(=O)(c1ccccc1)c1ccccc1	3.7%	-20.5%[46.1 µM]	7.2%	13.3	0.9%	9.9%
COc1cccc(CN2CCC2(C)C(=O)Nc2cccc(Oc3ccccc3)c2)c1OC (stereo not given)	x	x	x	-60.8*	x	-28.4%
C[C@H]1C(C(=O)N2CCCC2)=Cc2[nH]c(=O)[nH]c2C=C1c1ccccc1	x	18.4%[14.2 µM]	x	x	x	x
CCn1c(-c2ccccc2F)nc2cc(C(=O)NCc3ccc(C)o3)cc(NC(C)=O)c21	x	x	x	x	x	6.6%
